± gives the standard deviation of the averaged measurements. The full ranking holds about 25,000 sequences; the median of “ln(normalized median fluorescence intensity)” is about 8.6, and the highest 2% start at about 10. The sample holds the highest values, similar sequences and a random draw of the others, so the mix is not that of the screen.
Test system: PfAP2-EXP AP2 domain (GST-tagged)
Experiment: gcPBM binding intensity (ln(normalized median fluorescence intensity)); higher = stronger DNA binding
Procedure, shortened: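 For binding intensity, the highest Masliner-normalised natural-log median intensity across replicate spots of either probe orientation was taken. Protein bound to the array was stained with Alexa488 anti-GST antibody and scanned at 488 nm. The protein, GST-tagged P. falciparum DNA-binding domains from E. coli at about 25 μg on average, had been applied for 1 h to an Agilent 4 × 180k array of primer-extended double-stranded 36-bp intergenic genomic probes and negative controls.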

| Sequence | gcPBM binding intensity (ln) |
| --- | --- |
| AAAAAAAACGGACACACACACATACAAAATATATAT [CACACA_site4910] | 8.7 ± 0.38 |
| TATGCATATACACAAGCACACATATATATATATATA [CACACA_site8266] | 10.1 ± 0.32 |
| TTTTTTTTTTTTGATGCACACACCTGAACGAGTTAA [CACACA_site317] | 8.62 ± 0.32 |
| CACAAATATATACATACACACATATATACACATATA [CACACA_site8024] | 8.47 ± 0.34 |
| ATTATATATACATATACACACATACGTACATACATA [CACACA_site9194] | 8.8 ± 0.4 |
| AAAAGCACAAAAAATACACACACAAAAAATAAAAAA [CACACA_site8545] | 8.5 ± 0.57 |
| TATATATATATGTGTACACATGTCGCATTTTTTTAT [CACACA_site4648] | 10 ± 0.26 |
| AAAATAATTGTTTACACACCCATTTGTAATTTTACC [CACACA_site3614] | 8.54 ± 0.37 |
| AAAAAAAAAAAATTCACACACATATAAAAAATTAAG [CACACA_site728] | 8.39 ± 0.45 |
| CATATACACGAACACACACACATATAAATAAATATA [CACACA_site6379] | 8.73 ± 0.46 |
| TTAAAAAAAATATAATGTACTTGTAGAATTATATTT [XGTACX_site6220] | 8.09 ± 0.26 |
| ATAAAATGAACCTTTTGTACATATATATATATATAT [XGTACX_site4610] | 10.1 ± 0.57 |
| TATTGCCCTTGACACACACACATATAAATAAATATA [CACACA_site7220] | 8.63 ± 0.37 |
| TAGCTCGTTCGGAGCACACACATATAAATAAATATA [CACACA_site7002] | 8.38 ± 0.52 |
| TTATTTTTATATTTTAATTTTAAAAAAATTTTAATT [CACACA_negctrl_site777] | 8.04 ± 0.46 |
| TATGTATTTTTTAAGTGTACCTATATATATATATAT [XGTACX_site7934] | 10.2 ± 0.3 |
| TGTTAATTAAAGGACTGTACACTAATAATTCTATAA [XGTACX_site5195] | 8.5 ± 0.34 |
| AACATATACACGAACACACACACATATAAATAAATA [CACACA_site6380] | 8.74 ± 0.56 |
| TATATATATATATATGCACACATTTATACAATTTTA [CACACA_site2986] | 10.2 ± 0.3 |
| ATTTTTTTTGTAAAAGTGCATATATATATATATATA | 10.4 ± 0.35 |
| ATATTCATATATTTACGTACATACATTTATATATTT [XGTACX_site7644] | 8.85 ± 0.37 |
| AAATTAAAATATATATGTACATATATATATATATAT [XGTACX_site7844] | 10 ± 0.42 |
| TTTTCATATATTTATTGTACATATTACATATATAAT [XGTACX_site2425] | 8.71 ± 0.23 |

| Sequence | gcPBM binding intensity (ln) |
| --- | --- |
| ATATTTTAATTATAAAGTACATAAAAATATATAAAC [XGTACX_site6705] | 8.58 ± 0.3 |
| TTTTTTTTTCGCTTTTGTACACATTTTATAGAACAG [XGTACX_site2416] | 8.87 ± 0.46 |
| AGTATAGATGTATACACACACCAAACGTTAAAAAAA [CACACA_site7443] | 8.71 ± 0.53 |
| TTTAATAAATAAATAAATAAAATATATTAAAAACCA [CACACA_negctrl_site80] | 8.38 ± 0.36 |
| CACAGACACGGACACACACACATATATATATATATA [CACACA_site5248] | 10.2 ± 0.26 |
| ATATATATATATATATGTACATATTGTATCTTATAC [XGTACX_site5466] | 10.2 ± 0.4 |
| TACAATTCGTAATACACACACATATATATATATATT [CACACA_site3751] | 8.62 ± 0.36 |
| ATATATATATATATATGTACATACTATACAATAATT [XGTACX_site3546] | 10.4 ± 0.29 |
| TCTTTCTTATATTTATATAATTATATTTATTTTATA [GTGCAC_negctrl_site300] | 8.74 ± 0.38 |
| ATACATATACACATATGTACATATGAAAAGAAAAAT [XGTACX_site6445] | 8.94 ± 0.45 |
| TTTAATATGAATTTATGTACATATATATATATATAT [XGTACX_site6337] | 10.2 ± 0.35 |
| ATATAAACACTGAATGCATGCACATATATATATATA [TGCATGCA_site940] | 10.45 ± 0.049 |
| TCTTAAAATATATAGGTGCAAAAAAAAAAAAAAAAA | 8.31 ± 0.13 |
| AATAAAATACAAAAATGTACAAATATAATATACATA [XGTACX_site279] | 8.34 ± 0.28 |
| ATATAAATAATATAAATACACACTAAAAAAAATATA [CACACA_site542] | 8.72 ± 0.51 |
| TATTAATTTTTATTATGTACATAAATAATTTATATT [XGTACX_site5456] | 8.39 ± 0.28 |
| ATATATATGTATATATGTACATATATGTATATATAT [XGTACX_site4772] | 8.66 ± 0.17 |
| GATTATATTATATATTAAATATAAATATGTATTATA [TGCATGCA_negctrl_site66] | 8.04 ± 0.42 |
| AAAAAATGATAATATACACACTTATGGGAGAGCGCA [CACACA_site5398] | 8.275 ± 0.078 |
| TATTTTTTCTTAAACACACACATATATATATATAAT [CACACA_site5567] | 8.56 ± 0.39 |
| TATTTTTATTTTTAAACCATATATATATATATATAT [CACACA_negctrl_site1560] | 10.3 ± 0.23 |
| TTTTGATATATGAATATTAAGTTATATAATATTTTA [TGCATGCA_negctrl_site39] | 7.92 ± 0.28 |
| AAAAATATATAAGAGAGTACATAAAATAAATTAATT [XGTACX_site1534] | 8.61 ± 0.41 |

| Sequence | gcPBM binding intensity (ln) |
| --- | --- |
| TATATACATTTTTATGTGCACATTTTATTTTTAAAT | 9.15 ± 0.31 |
| AATAAATACACATACACACACGACGCTAGTATATGT [CACACA_site6627] | 8.29 ± 0.4 |
| TACAGATATAAACACACACACATATATATATATATA [CACACA_site4846] | 10.2 ± 0.48 |
| TAAAAAATATACATTCGTACATATATATTATATATA [XGTACX_site7918] | 8.12 ± 0.25 |
| TTTTATTTTTTATTTGCACACAATATGTAAAAAAAT [CACACA_site2927] | 8.71 ± 0.16 |
| TTTTTTTGCTCTTTTTATATATATATATATATATAT [GTGCAC_negctrl_site70] | 10.2 ± 0.46 |
| TATAGAAAATTTATATGTACATATATATATATATAT [XGTACX_site4451] | 10.1 ± 0.44 |
| ATAAATTGAAGTAAATTTGACCTTTTTTTTTTTTTT [GTGCAC_negctrl_site354] | 8.31 ± 0.27 |
| TAAGAAAATATTTATGTATGCATGTCCTAATATTTC [TGCATGCA_site295] | 8.44 ± 0.3 |
| GTGTAGTTAAAAAAAAGTACAGATTTTTTTTTTTTT [XGTACX_site849] | 8.43 ± 0.092 |
| TAAATATGAGGGAACACACACATGATATATAAATTC [CACACA_site2400] | 8.81 ± 0.43 |
| GATAAAATGGATGGATGTACATTATTTCCATATAAT [XGTACX_site7781] | 8.55 ± 0.5 |
| ATATATATATATATAGTGCACATTTATATAATTATT | 10.3 ± 0.17 |
| TAATAAAAAATATATACACACAAATAAATAAATAAA [CACACA_site4037] | 8.75 ± 0.62 |
| ATTATGTGCCAATACACACACACATATATATATATA [CACACA_site468] | 9.91 ± 0.44 |
| ATATATATATATATATGTACTTATGTCATCATTAAA [XGTACX_site5316] | 10.3 ± 0.35 |
| TTTTAATTAAAACACACACACACATATATATATATA [CACACA_site2291] | 10.2 ± 0.23 |
| AGATAAAAAAAGTACACACACACATATATATATATA [CACACA_site3072] | 10.2 ± 0.26 |
| TTCAAATTGTTTATATGTACTTATAAAAATTGTCTG [XGTACX_site977] | 8.35 ± 0.42 |
| TTAAAAAAATATAATACACACCAAAAATATGCACAT [CACACA_site5209] | 8.85 ± 0.35 |
| TATAATAATAATTATTGTACGATTAGGTTAATTCAT [XGTACX_site1984] | 8.37 ± 0.23 |
| TATTTATTGTGATACTTATATTATTTTATGATTAAA [CACACA_negctrl_site901] | 8.27 ± 0.37 |
| AAAAAAAAAATTAAATGTACATATATAATATATATA [XGTACX_site7245] | 8.62 ± 0.014 |

| Sequence | gcPBM binding intensity (ln) |
| --- | --- |
| TTTAATTAAAATATATGTACATATATATATATATAT [XGTACX_site4517] | 10.4 |
| TATATATATATATATTTTTTTTTTTTATGCACATGG [CACACA_negctrl_site1573] | 10.1 ± 0.36 |
| ACAATTGAAGAAATACGTACATAAAGAAAAACTAGT [XGTACX_site820] | 9.16 ± 0.51 |
| ATATTGGAGCACAACACACACAAGTATATATATGGA [CACACA_site1546] | 8.8 ± 0.47 |
| ATATATATATATAGTTGTACTTAATTTTATATGTTA [XGTACX_site5256] | 10.2 ± 0.15 |
| CAAAATTAATAAGTCACACACACATATATAATATAT [CACACA_site798] | 8.73 ± 0.45 |
| ATGTATGTATATACTTGTACATATTCATATTAGTAT [XGTACX_site1118] | 8.45 ± 0.35 |
| TTTAATAATATTTAGGTGCTATATATTATATGTATA | 8.32 ± 0.21 |
| TAAAAATTACTATATGAACACACATGATTAGATATA [CACACA_site9012] | 8.43 ± 0.49 |
| AACTTCTTTTTTATAACACACAAAATATATATACAA [CACACA_site282] | 8.69 ± 0.42 |
| TCTTTTAAACAGTACACACACACATATATATATATA [CACACA_site924] | 10.3 ± 0.22 |
| AACAATTATTGTAATGCATGCACTGAATATAGAAAG [TGCATGCA_site889] | 10.3 ± 0.24 |
| ATATTGAAATGTTAATAGAAATATATGGTTAAATTG [XGTACX_negctrl_site212] | 8.34 ± 0.34 |
| AGATTTAAATATCATACACACTTTATCTATAATACA [CACACA_site6581] | 8.32 ± 0.4 |
| AACTTACTCTTTACAAGTACGTAAAAGAAATAGAAA [XGTACX_site1782] | 8.51 ± 0.41 |
| AAAAAATTAAAAATCACACATAAATATATATAAAAA [CACACA_site4192] | 8.45 ± 0.4 |
| TTATATTATATATATGTGCACATTTTTAAACTTGGA | 8.71 ± 0.27 |
| ATAATATATAATATAGTGCATTATTTATTAATTAAT [GTGCAC_site9852] | 8.56 ± 0.085 |
| TATTTTTTTTTTTTTTTTTTTTTAAAACATATCAAT [CACACA_negctrl_site925] | 7.95 ± 0.64 |
| AATAAATATAAATACACACCCATATAAATATAAATA [CACACA_site7264] | 8.64 ± 0.51 |

— the supplement of paper PMC11417369
